In the supplement of paper PMC10121225:
Where a name gives a salt, the structure may show the parent alone.

system: hN + hpA co-culture (H1 iNGN2 human neurons + human primary astrocytes); test: presynaptic density (SYNAPSIN1 puncta per MAP2 neurite area), Z-score vs DMSO controls; higher = more presynaptic puncta (synapse-promoting); conditions: 3 µM; 72 h
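Further: immunostained co-cultures imaged by high-content microscopy, Z-score per plate against mean and SD of 0.1% DMSO wells, compounds added on differentiation day 18, analysed day 21.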

Q: With `CCc1cccc2c3c([nH]c12)C(CC)(CC(=O)O)OCC3` (stereo unspecified) [Etodolac] as the compound, how does the “presynaptic density (Z-score)” value read?
A: -1.87

Q: With `COc1cc2nc(N3CCN(C(=O)C4COc5ccccc5O4)CC3)nc(N)c2cc1OC` (stereo unspecified) [Doxazosin mesylate] as the compound, how does the “presynaptic density (Z-score)” value read?
A: 0.0192

Q: For `COc1ccccc1N1CCN(CC(O)COc2cccc3ccccc23)CC1` (stereo unspecified), which “presynaptic density (Z-score)” value is on record?
A: -0.464

Q: How did the “presynaptic density (Z-score)” value turn out when `Cc1nn(-c2ccccc2)c(C)c1C=NN1CCN(Cc2ccccc2)CC1` was run?
A: -0.2

Q: For `CCCCc1nc(Cl)c(CO)n1Cc1ccc(-c2ccccc2-c2nnn[nH]2)cc1` [Losartan Potassium (DuP 753)], which “presynaptic density (Z-score)” value is on record?
A: 0.806

Q: Which “presynaptic density (Z-score)” value does the source give for `Nc1ncnc2c1c(-c1cccc(OCc3ccccc3)c1)cn2C1CC(CN2CCCC2)C1` (stereo unspecified) here?
A: -1.9

Q: How did the “presynaptic density (Z-score)” value turn out when `COc1cc(Br)c(Nc2nc(-c3c(C)nc4ncccn34)cs2)c(Br)c1` was run?
A: -2

Q: For `O=c1oc2cc(O)ccc2s1`, which “presynaptic density (Z-score)” value is on record?
A: -0.113

Q: Which “presynaptic density (Z-score)” value does the source give for `COc1cc(CCc2cc(NC(=O)c3ccc(N4CC(C)NC(C)C4)cc3)n[nH]2)cc(OC)c1` (stereo unspecified) here?
A: -0.132

Q: `CC(C)(C)NC(=O)[C@H]1CC[C@H]2[C@@H]3CC[C@H]4NC(=O)C=C[C@]4(C)[C@H]3CC[C@]12C` [Finasteride] was tested. Which “presynaptic density (Z-score)” value did it give?
A: -0.206

Q: For `C[C@@H](NCCCc1cccc(C(F)(F)F)c1)c1cccc2ccccc12` [Cinacalcet HCl], which “presynaptic density (Z-score)” value is on record?
A: -1.05

Q: How did the “presynaptic density (Z-score)” value turn out when `COc1ccc2cccc(CCNC(C)=O)c2c1` [Agomelatine] was run?
A: -0.284

Q: With `Cc1c(C(=O)NN2CCCCC2)nn(-c2ccc(Cl)cc2Cl)c1-c1ccc(Cl)cc1` [Rimonabant] as the compound, how does the “presynaptic density (Z-score)” value read?
A: -0.594

Q: How did the “presynaptic density (Z-score)” value turn out when `Cc1ccc(C(=O)N(CCCN)[C@@H](c2oc3cc(Cl)ccc3c(=O)c2Cc2ccccc2)C(C)C)cc1` was run?
A: -3.49

Q: Which “presynaptic density (Z-score)” value does the source give for `N#CC(=C(N)Sc1ccccc1N)C(C#N)=C(N)Sc1ccccc1N` [1,4-Diamino-2,3-dicyano-1,4-bis[2-aminophenylthio]butadiene] here?
A: -0.048

Q: How did the “presynaptic density (Z-score)” value turn out when `CC1(C)CCC(CN2CCN(c3ccc(C(=O)NS(=O)(=O)c4ccc(NCC5CCOCC5)c([N+](=O)[O-])c4)c(Oc4cnc5[nH]ccc5c4)c3)CC2)=C(c2ccc(Cl)cc2)C1` was run?
A: -1.11

Q: Which “presynaptic density (Z-score)” value does the source give for `N#CC[C@H](C1CCCC1)n1cc(-c2ncnc3[nH]ccc23)cn1` here?
A: 0.202

Q: For `Oc1cc(O)cc(/C=C/c2ccc(O)c(O)c2)c1` [Piceatannol], which “presynaptic density (Z-score)” value is on record?
A: -0.0151

Q: With `COc1cc(Nc2ncc(F)c(Nc3ccc4c(n3)N(COP(=O)(O)O)C(=O)C(C)(C)O4)n2)cc(OC)c1OC` [Fostamatinib (R788)] as the compound, how does the “presynaptic density (Z-score)” value read?
A: 0.149

Q: How did the “presynaptic density (Z-score)” value turn out when `CCCC(=O)Nc1cccc(NC(=O)c2ccccc2Br)c1` was run?
A: -0.374

Q: For `CNCc1ccc(-c2cc(-c3nc(-c4ccc(S(=O)(=O)C(C)C)cc4)cnc3N)on2)cc1`, which “presynaptic density (Z-score)” value is on record?
A: -1.03

Q: For `CN[C@H]1CC[C@@H](c2ccc(Cl)c(Cl)c2)c2ccccc21`, which “presynaptic density (Z-score)” value is on record?
A: 1.13

Q: Which “presynaptic density (Z-score)” value does the source give for `Cc1cc(C(C)(C)C)c(O)c(C)c1CC1=NCCN1` [Oxymetazoline HCl] here?
A: -0.235

Q: Which “presynaptic density (Z-score)” value does the source give for `CC(C)OC(=O)OCOP(=O)(CO[C@H](C)Cn1cnc2c(N)ncnc21)OCOC(=O)OC(C)C` [Tenofovir Disoproxil Fumarate] here?
A: 0.611

Q: For `C[C@H]1COC2(CCN(c3nc(=O)c4cc(C(F)(F)F)cc([N+](=O)[O-])c4s3)CC2)O1` (racemic) [BTZ043 Racemate], which “presynaptic density (Z-score)” value is on record?
A: 0.635

Q: How did the “presynaptic density (Z-score)” value turn out when `COc1ccc2c(c1)c(C1=C(c3c[nH]c4ccccc34)C(=O)NC1=O)cn2CCCN(C)C` was run?
A: -0.96
